Screens as filed in PubChem.
In the library only some 3.5% were active in any assay of this set; here they are far more common.
GPR151 activ – activators of human GPR151, primary screen, cell-based, PathHunter beta-arrestin, luminescence; PathHunter beta-arrestin GPR151 cells; activation, % at 11.2 µM; 650,000 compounds, 1% hits; AID 1508602, 2020; in the data active = activation above about 4.9%
FBW7 act – FBW7 E3 ligase activators, primary screen, biochemical, AlphaScreen, human; normalized activity (activation), % at 26.1 µM; AlphaScreen FBW7–phospho-cyclin E peptide binding, activator screen; 650,000 compounds, 0.13% hits; F-box/WD repeat-containing protein 7 (Homo sapiens), Q969H0; in the data active = normalized activity above about 1.9%;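 note: purified mutant Fbw7 with reduced substrate affinity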
Target sequence (Q969H0 whole entry, looked up): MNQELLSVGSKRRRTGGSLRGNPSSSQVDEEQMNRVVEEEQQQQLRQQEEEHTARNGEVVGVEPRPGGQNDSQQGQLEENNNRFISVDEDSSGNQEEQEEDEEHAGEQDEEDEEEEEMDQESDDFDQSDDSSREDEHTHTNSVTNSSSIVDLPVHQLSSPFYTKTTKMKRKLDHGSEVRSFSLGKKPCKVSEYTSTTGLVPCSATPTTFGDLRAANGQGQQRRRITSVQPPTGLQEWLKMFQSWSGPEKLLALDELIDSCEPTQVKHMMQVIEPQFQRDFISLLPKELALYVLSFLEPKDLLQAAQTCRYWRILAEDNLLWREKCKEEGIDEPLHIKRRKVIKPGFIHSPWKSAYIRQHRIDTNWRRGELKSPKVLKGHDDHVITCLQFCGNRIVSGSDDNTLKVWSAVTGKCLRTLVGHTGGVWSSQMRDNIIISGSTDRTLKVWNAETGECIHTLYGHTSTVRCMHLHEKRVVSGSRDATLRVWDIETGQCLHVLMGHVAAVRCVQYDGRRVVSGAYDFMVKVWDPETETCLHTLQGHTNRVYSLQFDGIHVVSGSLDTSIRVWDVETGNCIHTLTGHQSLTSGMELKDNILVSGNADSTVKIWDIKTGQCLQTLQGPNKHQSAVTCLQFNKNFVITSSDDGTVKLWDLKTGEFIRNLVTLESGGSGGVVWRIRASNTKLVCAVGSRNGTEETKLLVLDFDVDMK
MITF inh – MITF inhibitors, primary screen, biochemical, AlphaScreen, human; Microphthalmia-associated transcription factor (Homo sapiens), O75030; AlphaScreen MITF homodimerization, bead proximity signal; inhibition, % at 2.6 µM; 650,000 compounds, 0.91% hits; AID 1259374, 2018; in the data active = inhibition above about 50%
TEAD-YAP inh – TEAD-YAP interaction inhibition, primary screen, TEAD-YAP interaction inhibitor project, luminescence, HEK-TIYL cells. inhibition, % at 9.12 µM. 640,000 compounds, 1.4% hits. AID 1259422, 2018. TEAD-Gal4/YAP UAS-luciferase luminescence; in the data active = inhibition above about 32%
GPR151 conf act – GPR151 activators, triplicate retest, confirmation, cell-based, PathHunter beta-arrestin, luminescence; shares compounds with GPR151 activ; 6,700 tested, under 10 active; activation, % at 11.2 µM; GPR151 PathHunter beta-arrestin cells, 90 min; % of EA-reagent control over plate median;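 active = mean percent activation across replicates above the confirmation screen cutoff of 4.91%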
GPR119 ag – GPR119 activators in beta-arrestin cells, counter-screen for GPR151 activator project, cell-based, PathHunter beta-arrestin, luminescence, triplicate. activation, % at 11.2 µM. 90 min; 0 = compound-well median, 100 = enzyme-acceptor control. 6,700 compounds, 0.3% hits. shares compounds with GPR151 activ;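 active = mean percent activation in the counterscreen above 29.09%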;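 note: counterscreen on off-target GPR119 to flag nonselective hits from the GPR151 activator screen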
Numbers stand for hits; . = inactive; / = no result shown.

SMILES	GPR151 activ	FBW7 act	MITF inh	TEAD-YAP inh	GPR151 conf act	GPR119 ag
CCOC(=O)CNC(=O)CSc1nnc(NC(=O)C(C)(C)C)s1	5.2	.	.	.	.	.
COc1cc(C(=O)Nc2ccc(C)c(C(=O)O)c2)ccc1OC(C)=O	.	.	.	.	/	/
COC(=O)c1cc(NS(=O)(=O)c2ccc3ccccc3c2)ccc1Cl	5.0	.	.	.	.	.
CCOc1cc(/C=c2/sc3nc4ccccc4n3c2=O)cc(I)c1O	5.1	.	.	.	.	.
O=C(NCCN1CCOCC1)c1ccc2nc(N3CCN(Cc4ccc5c(c4)OCO5)CC3)sc2c1	6.8	.	.	.	.	.
CCOC(=O)c1ccc2c(c1)C1C=CCC1C(c1ccc(F)cc1)N2 (stereo unspecified)	.	.	.	.	/	/
O=C(NCc1ccccc1)c1ccnc(Nc2ccc(N3CCOCC3)cc2)c1	.	.	.	.	/	/
COc1ccc(NC(=O)Nc2ccc(C(=O)N3CCCCC3)cc2)cc1	11.7	.	.	.	.	.
Cc1ccc(S(=O)(=O)c2[nH]c(=O)sc2Cl)cc1	.	.	.	.	/	/
O=C(Cc1cccnc1)N[C@H](Cc1ccc(Cl)cc1)c1nc2ccc(-c3cn[nH]c3)cc2c(=O)[nH]1	5.5	.	.	.	.	.
Cc1cnc(NC(=O)Cc2ccsc2)s1	6.3	.	.	.	.	.
O=c1[nH]c(Cc2ccccc2)nc2c1C1(CCCCC1)Cc1ccccc1-2	5.1	.	.	.	.	.
CCOC(=O)CSc1nc2c(sc(=S)n2-c2ccccc2OC)c(=O)n1C1CCCCC1	.	.	.	.	/	/
O=C(CSc1n[nH]c(-c2ccncc2)n1)c1ccc(F)cc1	.	.	.	.	/	/
COc1ccc(/C=C2\SC(=N)N(c3nccs3)C2=O)cc1OC	5.7	.	.	.	.	.
Cc1ccc(-n2nc3c(c2NC(=O)c2ccc(F)cc2)CS(=O)(=O)C3)cc1	.	.	.	.	/	/
Cc1ccc(C(=O)c2ccccc2)cc1[N+](=O)[O-]	8.7	.	.	.	.	.
CC1CCCCN1C(=O)COc1ccc(S(=O)(=O)N2CCCC2)cc1[N+](=O)[O-] (stereo unspecified)	.	.	.	.	/	/
O=C(CSc1nc(Nc2ccc3c(c2)OCO3)c2ccccc2n1)c1ccccc1	5.3	.	.	.	.	.
CC(C)(C)c1cc(C(=O)N2CCC(c3ccncc3)CC2)n[nH]1	.	.	.	.	/	/
COCCCNC(=O)COc1ccc(C)c(C)c1	10.4	.	.	.	.	.
CCCCCn1c(CN2CCc3ccccc3C2)nc2c1c(=O)n(C)c(=O)n2C	.	.	.	.	/	/
Cc1ccc(CN2CCc3nnc(CCNC(=O)COc4ccccc4)n3CC2)cc1	.	.	.	.	/	/
COc1ccc(OC)c(C2=NOC(C(=O)NCc3cccnc3)C2)c1 (stereo unspecified)	6.3	.	.	.	.	.
O=C(O)C1CSC(c2ccccc2F)N1 (stereo unspecified)	5.3	.	.	.	.	.
SMILES	GPR151 activ	FBW7 act	MITF inh	TEAD-YAP inh	GPR151 conf act	GPR119 ag
Cc1cc(NC(=O)CSc2nc(C3CC3)nc3c2c(=O)n(C)c(=O)n3C)no1	.	.	.	.	/	/
O=C(c1ccco1)N1CCC(Cn2c(COc3ccccc3)nc3ccccc32)CC1	7.5	.	.	.	.	.
CC(C)COC(=O)N1CCCC1C(=O)Nc1ccc(Cl)cc1 (stereo unspecified)	.	.	.	.	/	/
O=C(N1CCCCC1)C12CC3CC(C1)CC(c1ccc([N+](=O)[O-])cc1)(C3)C2	6.8	.	.	.	.	.
COCC1CCCCN1C(=O)CN1Cc2ccccc2OC(c2ccsc2)C1 (stereo unspecified)	.	.	.	.	/	/
O=C(NC(=S)NC(=O)c1ccccc1F)c1ccccc1F	.	.	.	.	/	/
COc1ccc(S(=O)(=O)n2c(SCC(=O)Nc3ccc(OC(F)(F)F)cc3)nc3ccccc32)cc1	.	.	.	.	/	/
Cc1ccc(N(CC(=O)O)C2SC(=O)NC2=O)cc1 (stereo unspecified)	5.7	.	.	.	.	.
